Pf Dd2 inh – qHTS Primary assay for Inhibitors of Plasmodium falciparum Dd2 growth in vitro | 120,000 tested, 4.3% active | P. falciparum Dd2 growth, SYBR Green, 72 h | Potency, µM (highest dose often 28.9 µM), actives largely listed as inhibitors; active = well fitted inhibition curve with a large enough effect; also: nearly all actives have a fitted effect of over 65% in size
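Readout: SYBR Green fluorescence, 485 nm excitation, 535 nm emission, after ~16 h lysis at 37C. Before that, Dd2-infected red cells (2.5% hematocrit) grew 72 h with compound, 29 uM top final concentration.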
A number is an active result; n = inactive. The full list was thinned out, with hits kept by preference.

SMILES	Pf Dd2 inh
CCOc1ccc(-c2nnc(SCC(=O)c3ccccc3)n2-c2ccccc2)cc1	n
O=C(CCC1CCCC1)NC1CCN(C(=O)N2CC3CC(C2)[C@H]2CCCC(=O)N2C3)CC1 (some centres undefined)	n
O=S(=O)(c1ccccc1Cl)N1CCCC(CO)(Cc2cccc(Cl)c2)C1 (centres undefined)	n
CCn1c(=O)n(CC)c2cc(N3CCCCC3)c(NC(=O)Nc3cc(Cl)ccc3OC)cc21	8.9µM
COc1cccc(C(=O)Nc2cccc(-c3nnc4n3CCCC4)c2)c1	5.6µM
Cc1ccccc1CC(=O)Nc1ccc2ncnc(N3CCCCC3)c2c1	n
Cc1cccc(N2CCN(C(=O)c3ccc4c(c3)N(Cc3cccc(Cl)c3)C(=O)c3ccccc3S4=O)CC2)c1C (centres undefined)	n
CC(=O)N[C@H]1CN(S(=O)(=O)c2ccc(C)c(F)c2)C[C@@H]1C(C)C	n
COc1ccc(-c2noc(C(=O)O)c2[C@@H](C)NC(=O)Nc2cccnc2)cc1	n
Cc1noc(C2CCCN2C(=O)c2cccc(CC3CCNCC3)c2)n1 (centres undefined)	n
COCc1nncn1C1CCN(S(=O)(=O)c2ccccc2C(F)(F)F)CC1	n
CN(Cc1ccc2nonc2c1)C(=O)C1CCN(C(=O)C2CCCC2)CC1	n
COc1cc(CNC(=O)[C@H]2CCC[C@H]2NC(=O)c2cnc(C)cn2)cc(OC)c1	n
O=C(Cn1ccn2nc(-c3ccc(F)cc3)c(CO)c2c1=O)Nc1ccccc1C(F)(F)F	n
